# From the antibiotic and cytotoxicity screens of Wong et al. (2023)
# Hit rate of the full screen: of about 39,000 compounds, about 1,500 (3.8%) were called active. Shown is part of a subset that was picked to be rich in actives.
# Test system: HSkMC (human skeletal muscle cells)
# Assay: cytotoxicity call (relative viability < 0.9)
# Settings: 10 µM
row,Structure (SMILES),cytotoxicity call
1,COCC#Cc1ccc([C@@H]2[C@H]3CN(C(=O)CN4CCOCC4)CC(=O)N3[C@H]2CO)cc1,inactive
2,c1cnc(-c2cc[nH]n2)cn1,inactive
3,C[C@@H]1CCCCO[C@H](CN(C)S(=O)(=O)c2cccs2)[C@@H](C)CN([C@H](C)CO)C(=O)c2cc(NC(=O)CCC(F)(F)F)ccc2O1,inactive
4,COc1cccc(-n2cc(C(=O)NO)nn2)c1,inactive
5,CCn1ncc(Br)c1CN,inactive
6,C[C@H](CO)N1C[C@H](C)[C@H](CN(C)C(=O)c2ccc(N3CCN(C)CC3)cc2)OCc2cn(nn2)CCCC1=O,inactive
7,C[C@H](CO)N1C[C@H](C)[C@@H](CN(C)Cc2ccc(C(=O)O)cc2)Oc2ccc(NC(=O)Nc3ccc(C(F)(F)F)cc3)cc2CC1=O,inactive
8,COc1ccc(NC(=O)Nc2ccc3c(c2)C(=O)N([C@H](C)CO)C[C@@H](C)[C@H](CN(C)S(=O)(=O)c2ccc(Cl)cc2)OCCCC[C@@H](C)O3)cc1,inactive
9,COc1ccc(C[C@H]2c3cc(OC)c(OC)cc3CC[N@+]2(C)CCC(=O)OCCCCCOC(=O)CC[N@+]2(C)CCc3cc(OC)c(OC)cc3[C@@H]2Cc2ccc(OC)c(OC)c2)cc1OC,inactive
10,O=C(O)CC(O)(CC(=O)O)C(=O)O.[LiH].[LiH].[LiH],inactive
11,O=C(O)C1(c2cccs2)CCCC1,inactive
12,C[C@@H]1CN([C@@H](C)CO)C(=O)Cc2cc(NC(=O)Nc3cccc4ccccc34)ccc2O[C@@H]1CN(C)Cc1ccc2c(c1)OCO2,inactive
13,NCCCCCNC(=O)[C@H]1C[C@H]2C(=O)NCC(=O)N2[C@H]1c1cccc(OCCO)c1,inactive
14,C[C@@H]1CCCCO[C@@H](CN(C)S(=O)(=O)c2cccs2)[C@@H](C)CN([C@H](C)CO)C(=O)c2cc(NC(=O)Nc3ccc(C(F)(F)F)cc3)ccc2O1,inactive
15,CO[C@@H]1CN(C)C(=O)c2ccc(NC(=O)CC(F)(F)F)cc2OC[C@H](C)N(C(=O)C2CCOCC2)C[C@H]1C,inactive
16,C[C@@H]1CCCCO[C@H](CN(C)Cc2ccc(Cl)c(Cl)c2)[C@H](C)CN([C@@H](C)CO)C(=O)c2cc(NC(=O)CCC(F)(F)F)ccc2O1,inactive
17,Cc1cc(C(C)(C)CC(C)(C)C)ccc1OCCOCC[N+](C)(C)Cc1ccccc1.[Cl-],active
18,C[C@@H]1CCCCO[C@@H](CN(C)Cc2ccc(C(=O)Nc3ccccc3N)cc2)[C@@H](C)CN([C@H](C)CO)C(=O)c2cc(NC(=O)Nc3cccc4ccccc34)ccc2O1,inactive
19,C[C@@H](NC(=O)C[C@H]1CC[C@@H](NC(=O)CN2CCOCC2)[C@H](CO)O1)c1ccccc1,inactive

row,Structure (SMILES),cytotoxicity call
1,Cc1ccc(S(=O)(=O)Nc2ccc3c(c2)CC(=O)N([C@@H](C)CO)C[C@H](C)[C@H](CN(C)Cc2ccc(Oc4ccccc4)cc2)O3)cc1,active
2,C[C@H](CO)N1C[C@H](C)[C@H](CN(C)C(=O)Nc2ccc(F)cc2)Oc2ccc(NC(=O)Nc3cccc4ccccc34)cc2C1=O,inactive
3,COc1ccc(NC(=O)Nc2ccc3c(c2)C(=O)N([C@H](C)CO)C[C@H](C)[C@@H](CN(C)Cc2ccc4c(c2)OCO4)OCCCC[C@H](C)O3)cc1,inactive
4,O=C(N[C@H]1C=C[C@H](CC(=O)N2CCOCC2)O[C@H]1CO)c1ccccn1,inactive
5,COc1cc(Nc2ncc(F)c(Nc3ccc4c(n3)N(COP(=O)(O)O)C(=O)C(C)(C)O4)n2)cc(OC)c1OC,active
6,COc1ccc(S(=O)(=O)Nc2ccc3c(c2)CC(=O)N([C@H](C)CO)C[C@@H](C)[C@@H](CN(C)Cc2ccc(Oc4ccccc4)cc2)O3)cc1,active
7,COc1ccc(CN(C)C[C@@H]2Oc3ccc(NS(=O)(=O)c4c(C)noc4C)cc3CC(=O)N([C@H](C)CO)C[C@H]2C)cc1,inactive
8,COc1ccc(NC(=O)Nc2cccc3c2O[C@@H](CN(C)S(=O)(=O)c2cn(C)cn2)[C@@H](C)CN([C@@H](C)CO)C3=O)cc1,inactive
9,COc1ccc(NC(=O)Nc2cccc3c2O[C@@H](CN(C)Cc2ccc(Oc4ccccc4)cc2)[C@H](C)CN([C@H](C)CO)C3=O)cc1,inactive
10,CCOC(=O)[C@H]1C/C=C/C[C@H](C(=O)OCC)C(=O)O[C@H]2[C@@H](OC)O[C@H](CO)[C@@H](OC(=O)Nc3ccc(OC)cc3)[C@@H]2OC1=O,inactive
11,C[C@H](NC(=O)C[C@H]1CC[C@H](NC(=O)CN2CCOCC2)[C@@H](CO)O1)c1ccccc1,inactive
12,COc1ccc(S(=O)(=O)N(C)C[C@@H]2Oc3c(NS(=O)(=O)c4ccc(C)cc4)cccc3C(=O)N([C@@H](C)CO)C[C@H]2C)cc1,inactive
13,C[C@H]1CN([C@@H](C)CO)C(=O)c2cc(NC(=O)Nc3ccc4c(c3)OCO4)ccc2O[C@@H]1CN(C)C(=O)Nc1ccc(C(F)(F)F)cc1,inactive
14,NC1CCCCC1N.O=C1[O][Pt][O]C1=O (configuration not stated),inactive
15,Cc1ccc(C(=O)N(CCCN)[C@@H](c2nc3cc(Cl)ccc3c(=O)n2Cc2ccccc2)C(C)C)cc1,active
16,Cc1cccnc1[C@H](c1ccc(F)cc1)N(C)C(=O)C1CCN(CCOc2ccc(Cl)cc2Cl)CC1,active
17,CO[C@H]1C[C@@H](O[C@@H]2/C(C)=C/C[C@@H]3C[C@@H](C[C@]4(CC[C@H](C)[C@@H](C5CCCCC5)O4)O3)OC(=O)[C@@H]3C=C(C)/C(=N/O)[C@H]4OC/C(=C\C=C\[C@@H]2C)[C@]43O)O[C@@H](C)[C@@H]1O,inactive
18,Cc1ccc(S(=O)(=O)N(C)C[C@H]2Oc3ncc(-c4ccncc4)cc3C(=O)N([C@H](C)CO)C[C@H]2C)cc1,inactive
19,COc1cccc(S(=O)(=O)N2C[C@H](O)COC[C@H]3O[C@H](CC(=O)N4CCN(C)CC4)CC[C@@H]32)c1,inactive

row,Structure (SMILES),cytotoxicity call
1,C[C@@H]1CN([C@@H](C)CO)C(=O)c2cc(NC(=O)CCCCCC(=O)Nc3ccccc3N)ccc2O[C@H]1CN(C)C(=O)Nc1ccc(F)cc1,inactive
2,COC1=C(OC)C(=O)C(C/C=C(\C)CC/C=C(\C)CC/C=C(\C)CC/C=C(\C)CC/C=C(\C)CC/C=C(\C)CC/C=C(\C)CC/C=C(\C)CC/C=C(\C)CCC=C(C)C)=C(C)C1=O,inactive
3,C[C@@H]1CCCCO[C@@H](CN(C)C(=O)Nc2ccc3c(c2)OCO3)[C@H](C)CN([C@H](C)CO)C(=O)c2cc(NC(=O)Cc3ccccc3)ccc2O1,inactive
4,C[C@@H]1CN([C@@H](C)CO)C(=O)Cc2cc(NC(=O)Nc3ccccc3)ccc2O[C@@H]1CN(C)Cc1ccc(C(F)(F)F)cc1,active
5,C[C@@H]1CN([C@@H](C)CO)C(=O)c2cc(NC(=O)Nc3cccc4ccccc34)ccc2O[C@@H]1CN(C)Cc1ccc(-c2ccccc2)cc1,active
6,C=CCC[C@@H](Cc1ccc(F)cc1)C(=O)OC[C@H](Cc1c[nH]c2ccccc12)NC(=O)[C@H](CC=C)CC(=O)N(CCO)Cc1ccccc1,inactive
7,C[C@H](CO)N1C[C@H](C)[C@@H](CN(C)Cc2ccc(Cl)c(Cl)c2)OCCCC[C@H](C)Oc2ccc(NS(=O)(=O)c3ccccc3)cc2C1=O,inactive
8,COc1ccccc1-c1cnc2c(c1)C(=O)N([C@@H](C)CO)C[C@H](C)[C@H](CN(C)C(=O)c1cccnc1)O2,inactive
9,Cc1noc(C)c1NC(=O)Nc1ccc2c(c1)CC(=O)N([C@H](C)CO)C[C@H](C)[C@H](CN(C)Cc1ccc(C(F)(F)F)cc1)O2,inactive
10,C[C@@H]1CN([C@H](C)CO)C(=O)c2cc(NC(=O)Nc3ccc(C(F)(F)F)cc3)ccc2O[C@@H](C)CCCCO[C@@H]1CN(C)Cc1ccccc1,active
11,C[C@@H]1CN([C@@H](C)CO)C(=O)c2cccc(NC(=O)Nc3cccc4ccccc34)c2O[C@@H]1CN(C)S(=O)(=O)c1ccc(Cl)cc1,inactive
12,Cc1noc(C)c1S(=O)(=O)Nc1ccc2c(c1)C(=O)N([C@@H](C)CO)C[C@@H](C)[C@@H](CN(C)C(=O)Nc1cccc3ccccc13)OCCCC[C@H](C)O2,inactive
13,C[C@@H]1CN([C@@H](C)CO)C(=O)c2cccc(NC(=O)c3cnccn3)c2O[C@@H]1CN(C)S(=O)(=O)c1ccc(Cl)cc1,inactive
14,C[C@H]1CN([C@@H](C)CO)C(=O)c2cc(NC(=O)CCCCCC(=O)Nc3ccccc3N)ccc2O[C@H]1CN(C)Cc1ccc(-c2ccccc2)cc1,inactive
15,Cc1cc(C(=O)Nc2cccc3c2O[C@H](CN(C)S(=O)(=O)c2ccccc2)[C@H](C)CN([C@@H](C)CO)C3=O)n(C)n1,inactive
16,C[C@@H]1CN([C@H](C)CO)C(=O)c2cc(Br)cnc2O[C@@H]1CN(C)S(=O)(=O)c1ccc(F)cc1,inactive
17,C[C@@H]1CN([C@H](C)CO)C(=O)CCCn2cc(nn2)CO[C@H]1CN(C)S(=O)(=O)c1ccc(Oc2ccccc2)nc1,inactive
18,O=C(C[C@@H]1C[C@H]2c3cc(NC(=O)NC4CCCC4)ccc3O[C@H]2[C@H](CO)O1)NCc1ccc(-c2ccccc2)cc1,active
19,C[C@@H]1CN([C@@H](C)CO)C(=O)c2cc(NS(=O)(=O)c3ccc(F)cc3)ccc2O[C@H]1CN(C)Cc1ccc(Oc2ccccc2)cc1,inactive
